Experimental data reported in PubChem BioAssay AID1159580 (chemical genetic matrix, 2015).
The campaign covered roughly 5,500 compounds. About 2,000 (36%) were called active. Another 18% or so got no clear call; they are omitted. Cut-off read from the data, not from the text of the source: active = normalized growth mostly below about 0.91 (no sharp cut-off); inconclusive = no clear call, values can overlap the other calls; inactive = mostly above about 0.92. The list shows a part of the results.

Experiment: chemical genetic growth profiling, strain panel (AID 1159580);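 note: tested at 20 µM; growth read once vehicle control cultures reached saturation at 30 °C; 1 = growth at the plate median or of vehicle wells; lower values mean less growth of the strain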
Conditions: growth OD
[1] = S. cerevisiae deletion strains, locus YAL013W, strain DEP1, active compounds read low
[2] = S. cerevisiae deletion strains, locus YBR229C, strain ROT2, active compounds read low
[3] = S. cerevisiae deletion strains, locus YDL101C, strain DUN1, active compounds read low
[4] = S. cerevisiae deletion strains, locus YDL134C, strain PPH21, active compounds read low
[5] = S. cerevisiae deletion strains, locus YDR150W, strain NUM1, active compounds read low
[6] = S. cerevisiae deletion strains, locus YEL061C, strain CIN8, active compounds read low
[7] = S. cerevisiae deletion strains, locus YGR078C, strain PAC10, active compounds read low
[8] = S. cerevisiae deletion strains, locus YHR030C, strain SLT2, active compounds read low
[9] = S. cerevisiae deletion strains, locus YHR087W, strain rtc3, active compounds read low
[10] = S. cerevisiae deletion strains, locus YJR043C, strain POL32, active compounds read low
[11] = S. cerevisiae deletion strains, locus YJR075W, strain HOC1, active compounds read low
[12] = S. cerevisiae deletion strains, locus YLR039C, strain RIC1, active compounds read low
[13] = S. cerevisiae deletion strains, locus YLR058C, strain SHM2 (second series), active compounds read low
[14] = S. cerevisiae deletion strains, locus YLR085C, strain ARP6, active compounds read low
[15] = S. cerevisiae deletion strains, locus YLR262C, strain YPT6, active compounds read low
[16] = S. cerevisiae deletion strains, locus YML094W, strain GIM5, active compounds read low
[17] = S. cerevisiae deletion strains, locus YMR219W, strain ESC1, active compounds read low
[18] = S. cerevisiae deletion strains, locus YMR263W, strain SAP30, active compounds read low
[19] = S. cerevisiae deletion strains, locus YNL153C, strain GIM3, active compounds read low
[20] = S. cerevisiae deletion strains, locus YNL298W, strain CLA4 (second series), active compounds read low
[21] = S. cerevisiae deletion strains, locus YNL322C, strain KRE1, active compounds read low
[22] = S. cerevisiae deletion strains, locus YNR030W, strain Alg12, active compounds read low
[23] = S. cerevisiae deletion strains, locus YPL055C, strain LGE1, active compounds read low
[24] = S. cerevisiae deletion strains, locus YPL241C, strain CIN2, active compounds read low
[25] = S. cerevisiae deletion strains, locus YPR135W, strain CTF4, active compounds read low
[26] = S. cerevisiae strains, strain wild type, active compounds read low

Measured: normalized growth

CC(C)(C)c1nc(N)sc1Br
inactive: [1] 1 | [2] 0.998 | [3] 1.04 | [4] 0.986 | [5] 0.993 | [6] 1.02 | [7] 1 | [8] 0.98 | [9] 1.01 | S. cerevisiae deletion strains, locus YJL187C, strain SWE1, active compounds read low 1 | [10] 1.01 | [11] 1.01 | [12] 0.932 | [13] 1 | [14] 0.985 | [15] 0.951 | [16] 0.965 | [17] 1.01 | [18] 0.993 | [19] 1.02 | [20] 0.981 | [21] 1.01 | [22] 1 | [23] 0.984 | [24] 0.995 | [25] 0.868 | [26] 1

CN1c2ccccc2C(=O)NC1c1cc(Br)cs1 (configuration not stated)
inactive: [1] 1.02 | [2] 0.996 | S. cerevisiae deletion strains, locus YCL061C, strain MRC1, active compounds read low 1.02 | [3] 0.996 | [4] 1.01 | [5] 0.996 | [6] 0.997 | [7] 1 | S. cerevisiae deletion strains, locus YGR229C, strain SMI1, active compounds read low 0.998 | [8] 0.99 | [9] 1.01 | [10] 1.02 | [11] 0.993 | S. cerevisiae deletion strains, locus YKL190W, strain CNB1, active compounds read low 1.01 | [12] 1.07 | [13] 1.01 | [14] 1.06 | [15] 1.06 | [16] 1.01 | [17] 1.01 | [18] 1.01 | [19] 1 | [20] 1.04 | [21] 0.996 | [22] 1.03 | S. cerevisiae deletion strains, locus YOL006C, strain TOP1, active compounds read low 1.06 | [23] 1.01 | [24] 0.996 | [25] 0.969 | [26] 1.03
